Compound activity from PubChem.
rCAG binder – binds r(CAG) RNA repeats; r(CAG) RNA repeat, TO-PRO-1 dye displacement fluorescence; hit rate 1.3% among 370,000; AID 651821; inhibition, % at 3 µM;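 active = inhibition above the plate cutoff, the mean of all test compounds on that plate plus 3 SD, cut at about 35% in these data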;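 also: 0% = DMSO alone and 100% = 100 µM mitoxantrone as full dye displacement; higher means more dye released from RNA so lower well fluorescence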
ADAM10 inh – ADAM10 inhibition, QFRET primary screen; recombinant ADAM10, EDANS/DABCYL FRET peptide cleavage, 3 h; O14672; hit rate 0.62% among 370,000; inhibition, % at 7 µM;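 active = inhibition above a per-campaign cutoff equal to the mean of compounds falling between control-based bounds plus 3 SD, cut at about 20% in these data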;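 also: 0% = DMSO wells while the 100% control is not disclosed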
GRIN3A LBD mod – modulators (binders) of human NR3A ligand-binding domain. Tm shift relative to glycine control, % at 25 µM. NR3A LBD differential scanning fluorimetry, Tm shift; 0% = protein alone, 100% = glycine-bound protein. hit rate 2.5% among 340,000;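 active = melting temperature shift of at least 10% of the positive control shift, at one fixed dose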
ADAM17 inh – inhibits human ADAM17; hit rate 0.83% among 370,000; recombinant ADAM17, EDANS/DABCYL FRET peptide cleavage; inhibition, % at 6.95 µM; P78536;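 active = inhibition above the mean of compounds lying between control limits plus 3 SD, set per campaign, cut at about 8.5% in these data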;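 also: 0% = DMSO-only wells as the low control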
Target sequence (P78536 215-824 limits assumed): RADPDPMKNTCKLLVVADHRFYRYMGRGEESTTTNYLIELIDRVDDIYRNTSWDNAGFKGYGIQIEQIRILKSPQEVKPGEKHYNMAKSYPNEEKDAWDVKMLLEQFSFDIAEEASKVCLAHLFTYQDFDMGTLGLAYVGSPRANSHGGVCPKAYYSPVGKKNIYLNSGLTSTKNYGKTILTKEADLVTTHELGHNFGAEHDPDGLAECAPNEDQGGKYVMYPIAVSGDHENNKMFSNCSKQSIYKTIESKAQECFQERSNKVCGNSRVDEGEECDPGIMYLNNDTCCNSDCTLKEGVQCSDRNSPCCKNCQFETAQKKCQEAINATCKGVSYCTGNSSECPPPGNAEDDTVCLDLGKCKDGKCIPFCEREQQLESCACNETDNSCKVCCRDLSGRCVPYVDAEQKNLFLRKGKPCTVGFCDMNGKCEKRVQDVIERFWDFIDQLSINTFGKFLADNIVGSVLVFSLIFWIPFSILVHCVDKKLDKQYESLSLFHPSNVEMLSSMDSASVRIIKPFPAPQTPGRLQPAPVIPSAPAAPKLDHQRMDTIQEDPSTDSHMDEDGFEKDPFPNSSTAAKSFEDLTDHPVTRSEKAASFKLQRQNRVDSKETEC
proKLK7 act – activators of human kallikrein-7 zymogen. purified proKLK7, EDANS-DABCYL substrate fluorescence; 100% is mature enzyme control, 0% vehicle. AID 652039. activation, % at 7 µM. P49862. hit rate 0.9% among 370,000;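 active = activation above the mean of all tested compounds plus 3 SD, computed per campaign excluding outliers beyond control limits, cut at about 13% in these data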
AHR act – activates the human aryl hydrocarbon receptor | P35869 | AHR-responsive luciferase reporter cells, luminescence | activation, % at 5 µM | hit rate 2.5% among 320,000 | AID 2796; in the data active = activation above about 47%;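 also: 0% = vehicle wells and 100% = reference agonist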
Starred values were filed as active, the others as inactive; i = inactive; . = no result given. Rows were chosen to be rich in hits. Some 7% of all compounds tested hit in one or more screens of this group.

SMILES	rCAG binder	ADAM10 inh	GRIN3A LBD mod	ADAM17 inh	proKLK7 act	AHR act
O=C(Cc1ccc(S(=O)(=O)N2CCOCC2)s1)Nc1cc(C(F)(F)F)ccc1N1CCCC1	14	-83	-1	-23	-6	13
NC(=O)N/N=C/c1ccc(-c2cccc(C(F)(F)F)c2)o1	2	-14	-1	-5	-1	78*
Cc1c(NS(=O)(=O)c2cc(C(=O)NCc3cccnc3)cc(Cl)c2Cl)c(=O)n(-c2ccccc2)n1C	9	-2	2	1	0	60*
Cc1ccc(-c2nc(N/N=C/c3cccnc3)c3ccccc3n2)cc1	2	4	-7	-2	-2	62*
CN(C)/C=N/c1nc2nccc(-c3ccc(F)cc3)n2n1	-3	-434	-3	-111	12	2
Oc1c(C=Nc2cccc3cccnc23)sc2ccccc12	-9	-17	.	-4	0	58*
CCOc1cccc(NC(=O)c2cccc(F)c2)c1	-1	-3	10*	0	-1	9
CC(C)C(=O)N1CCN(c2ccccc2NC(=O)c2ccco2)CC1	0	-8	-1	0	0	-1
COC(=O)Cc1nnn2c1[C@H](C)[C@H](c1ccccc1Br)OC[C@H](C)C2	4	-1	.	0	0	.
C=CCn1c(O)c(/C=C2\C=NN=C2c2ccccc2)sc1=S	14	10	12*	8	0	1
O=S1(=O)C=CCN1Cc1cn(Cc2ccccc2)nn1	0	0	.	-2	0	.
CC1CCN(CCCn2c(=S)[nH]c3ccc(N4CCOCC4)cc3c2=O)CC1	-1	-115	0	-30	53*	12
CCCc1nc2sc3c(c2c(=O)n1NC(=O)c1ccco1)CC(C)(C)OC3	-4	-5	-1	-3	0	-1
Cc1ccnc(SCc2cc(=O)c(OC(=O)c3ccc(C)c([N+](=O)[O-])c3)co2)n1	.	-7	.	-2	.	.
CC(=O)Nc1ccc(NC(=O)Nc2ccccc2)cc1	-1	1	19*	-3	0	0
CC1Cc2cc(S(=O)(=O)N3CCN(c4cccc(Cl)c4)CC3)ccc2N1C(=O)C1CC1 (configuration not stated)	0	2	10*	-4	0	0
CC(C)(C)C(=O)OC12CCCN(C1)/C(=C/c1ccc(C#N)cc1)C2 (configuration not stated)	-5	-6	.	-1	0	.
O=C(Nc1csc([N+](=O)[O-])c1)Nc1ccccc1Cl	10	4	39*	2	0	1
CC(=O)N[C@@H]1C[C@@H]2O[C@H](CO)CC[C@@H]2O[C@@H]1CCc1ccc(C#CC2(O)CCCC2)cc1	-1	-1	.	-1	0	.
O=C(Nc1ccccn1)c1ccc([N+](=O)[O-])o1	.	.	0	.	.	-1
C#CCOCCOCCOCCNc1nc(N2CCN(C(=O)CCCCCCCCCCNC(=O)[C@H]([C@@H](C)CC)n3cc(CCCCCN)nn3)CC2)nc(N2CCN(C(=O)CCCCCCCCCCNC(=O)[C@@H]([C@H](C)O)n3cc(C)nn3)CC2)n1	.	.	17*	.	.	3
NC(=O)c1ncn([C@@H]2O[C@H](C(=O)N[C@H](Cc3ccccc3)C(=O)O)[C@@H](O)[C@H]2O)n1	0	-11	.	-5	0	.
C#CCN1CC(N(C)CCOC(=O)c2ccc(F)cc2)CS1(=O)=O (configuration not stated)	2	7	.	0	0	.
CCc1nnc(NS(=O)(=O)c2ccc(NC(=S)Nc3ccc(F)cc3)cc2)s1	14	2	-2	-2	-1	3
Clc1ccc(/C=N/Nc2ncnc3ccccc23)cc1Cl	7	-24	17*	-6	0	58*
SMILES	rCAG binder	ADAM10 inh	GRIN3A LBD mod	ADAM17 inh	proKLK7 act	AHR act
COc1cc(C=NN=c2sc3ccccc3n2C)ccc1OCCO	2	-18	.	-4	0	.
CC(C)C(=O)Nc1ccc(Nc2ccccc2)cc1	-4	1	26*	-2	0	-2
CCCN(S(=O)(=O)c1ccccc1F)S(=O)(=O)c1ccccc1Br	0	17	-18	5	0	-2
CCOc1ccc(Br)cc1S(=O)(=O)Nc1cccc(S(=O)(=O)N(C)C)c1	13	1	-6	-1	1	1
COc1cccc(/C=N/Nc2nc(Nc3ccccc3)nc(-n3nc(C)cc3C)n2)c1O	13	16	9	1	-5	60*
CCOc1ccc(Br)cc1S(=O)(=O)Nc1ccc(C(=O)OCC(=O)Nc2ccc(C#N)cc2)cc1	15	1	14*	1	-1	-1
CCOC(=O)c1sc(NCc2ccco2)c(-c2nc3ccccc3s2)c1N	32	-11	0	-2	-9	62*
CC(=O)Nc1ccc(N=Nc2ccc(O)cc2)cc1	2	7	15*	5	0	11
